# RORg inh: blocks mouse ROR gamma transcriptional activity; Drosophila S2 Gal4-RORgamma UAS-luciferase reporter, 20 h; 310,000 compounds, 5.4% hits; Potency, µM (doses to about 53.6 µM), for the others: at the top dose activity change, negative = inhibition, usual class: inhibitors; note: % is set by controls: 0 for no effect and ±100 for the full control effect; nearly all actives have a fitted effect of over 60% in size
# Target sequence (P51450 whole entry, looked up, the tested form may be a part): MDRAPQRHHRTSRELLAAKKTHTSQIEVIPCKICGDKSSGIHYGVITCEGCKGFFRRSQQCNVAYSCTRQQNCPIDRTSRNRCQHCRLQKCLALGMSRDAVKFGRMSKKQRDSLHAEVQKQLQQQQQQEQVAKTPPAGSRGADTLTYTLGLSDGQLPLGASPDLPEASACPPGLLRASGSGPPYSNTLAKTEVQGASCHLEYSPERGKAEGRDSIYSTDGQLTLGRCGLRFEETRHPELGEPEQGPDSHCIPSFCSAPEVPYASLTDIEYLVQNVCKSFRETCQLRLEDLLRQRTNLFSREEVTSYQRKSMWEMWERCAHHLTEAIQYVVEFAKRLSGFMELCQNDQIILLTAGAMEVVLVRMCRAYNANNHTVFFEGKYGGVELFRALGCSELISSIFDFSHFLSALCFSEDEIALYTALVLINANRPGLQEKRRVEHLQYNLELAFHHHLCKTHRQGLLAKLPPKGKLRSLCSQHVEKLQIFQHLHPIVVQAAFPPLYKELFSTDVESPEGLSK
#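 Schneider cells (Drosophila), stable Gal4 DBD–ROR gamma + UAS-luc; 1 hr cmpd preincubation; Cu2+ induction 700 uM final; 20 hr ambient; luminescence.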
# VP16 counter: inhibits Gal4-VP16 luciferase reporter, ROR gamma counter-screen; Drosophila S2 Gal4-VP16 UAS-luciferase, luminescence, 20 h; Potency, µM (highest dose often 53.6 µM), without a hit: at the top dose activity, negative = inhibition, actives largely listed as inhibitors; 310,000 compounds, 3.5% hits;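 note: Gal4-VP16 expression switched on by copper sulfate through the metallothionein promoter; % is set by controls: 0 for no effect and ±100 for the full control effect; nearly all actives have a fitted effect of over 50% in size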
# ELG1 repair inh: ELG1-dependent DNA repair inhibition; 330,000 compounds, 2.3% hits; AID 504467; HEK293T ELG1-luciferase reporter, luminescence, 16 h; DNA damage induced by 5-fluorouridine; Potency, µM (highest dose often 46.1 µM), without a hit: at the top dose activity change, negative = inhibition, actives largely listed as inhibitors; note: % is set by controls: 0 for no effect and ±100 for the full control effect; nearly all actives have a fitted effect of over 55% in size
#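 DMSO vehicle served as the neutral condition. Each well held 2,000 cells given 5-fluorouridine plus compound; after 16 hr at 37 °C/5% CO2, ONE-Glo was added and luciferase measured 30 min later.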
# SW480 rereplic: inducers of DNA re-replication in SW480 colon cancer cells; SW480 DNA re-replication, Hoechst DNA content imaging, 48 h; 340,000 compounds, 1.8% hits; Potency, µM (highest dose often 46.1 µM), for the others: at the top dose re-replication activation, hits mostly activators; AID 624297; note: % of control where 0% means no effect; nearly all actives have a fitted effect of over 55% in size
#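 250 cells/well; 23 nL cpd via pin tool; 48 hr, 37 C, 5% CO2; Hoechst 40 min; imager read of total nuclear intensity, ex 405/em 500-530 nm.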
# MCF10A rereplic: DNA re-replication induction in MCF 10a cells; 350,000 compounds, 2.9% hits; AID 624296; MCF 10A DNA re-replication, Hoechst nuclear intensity, 48 h; Potency, µM (series often up to 46.1 µM), for inactives: top-dose activity, positive = re-replication, usual class: activators; note: % of control where 0% means no effect; nearly all actives have a fitted effect of over 50% in size
# The depositor's hits bear a star; ? = inconclusive; nt = no result given; [ ] = remark or other dose. Only some compounds are listed: those with a hit (about 10% of all), similar ones and a draw of the others. Calls come from the whole dose curve; as a rule, active = well fitted curve in the direction sought with a large enough effect; inconclusive = small, poorly fitted or top-dose-only effect, or another doubt; inactive = no such curve, though single readings can be large; an effect the other way counts as inactive or inconclusive. Potency is the fitted concentration of half-maximal effect.
SMILES,RORg inh,VP16 counter,ELG1 repair inh,SW480 rereplic,MCF10A rereplic
CCOc1ccc(NC(=O)CN(C)C(=O)CCCc2nc3ccccc3c(=O)[nH]2)cc1OCC,nt,nt,13%,1%,11%
NC(=O)[C@H]1CC2(CC(c3cccc(NC(=O)[C@H]4CCC(=O)N4)c3)=NO2)CN1C(=O)c1cc([N+](=O)[O-])cc([N+](=O)[O-])c1 (stereo partly specified),-13%,1%,16%,?,22%
Cc1ccc(Cl)cc1N1CCN(C(=O)Cc2csc(Nc3nc(=S)[nH]c4ccccc34)n2)CC1,0.63µM*,3.5µM*,0%,13%,?
N#C/C(=C\c1cccn1-c1ccccc1)C(=O)NC1CCCCC1,44%,-24%,?,?,0%
CC(C)(C)NC(=O)CSc1nsc(SCC(=O)NC(C)(C)C)c1C#N,-19%[10 µM],3%,9.2µM*,0%,13%
CCOc1cc(NC(=O)c2ccco2)c(OCC)cc1NC(=O)c1ccco1,-6%,4%,-9%,-2%,?
O=C(Oc1ccccc1C(=O)Nc1ccccc1)c1ccccc1Br,41%,-27%,?,15µM*,5.2µM*
CC(=O)c1cccc(NC(=S)NC2CCCCCCC2)c1,3.2µM*,13µM*,10%,-5%,3%
CC(=O)Nc1ccc(Cc2ccc3[nH]c(=O)cc(C)c3c2)cc1,-28%,1%,?,nt,nt
Cc1sc2nc(CSc3ccccc3)nc(N3CCN(C)CC3)c2c1C,-6%,-4%,-29%,19%,14%
CCCS(=O)(=O)N1CCN(CCN2C(=O)c3cccc4cccc(c34)C2=O)CC1,13%,-11%,?,-1%,-1%
c1ccc(-c2noc(C3CCC3)n2)nc1,5%,16%,?,1%,-4%
COc1ccc(N2C(=O)c3cccc4cccc(c34)C2=O)cc1,-2%,-3%,3%,13µM*,2%
O=C(CN(c1ccc2c(c1)OCCO2)S(=O)(=O)c1ccccc1)NCc1ccc(Cl)cc1,52%,-4%,26µM*,5%,?
COc1ccc(N2C(=O)CSC2c2cccs2)cc1 (stereo unspecified),?,3%,2%,18µM*,?
O=C(N[C@@H]1CCC(=O)N(CC[C@H](Oc2ccccc2)c2ccccc2)CC1)OCc1ccccc1,21%,2%,?,-7%[9.22 µM],?
COc1cc(N(C)C)c([N+](=O)[O-])cc1C(=O)N1CCOCC1,-11%,-9%,1%,0%,6%
N#CC1=C(N)N2C(=C(C#N)C13CCCCC3)SC1CCCCC12O (stereo unspecified),?,?,0%,12%,?
CN(Cc1ccco1)c1ncnc2ccc(-c3cccc(C#N)c3)cc12,-11%,3%,nt,nt,nt
Cn1c(-c2ccc3c(c2)OCO3)cnc1NCc1ccccc1,-26%,-3%,17%,?,26µM*
CCC(C)NC(=O)CCC(=O)Nc1ccc2nc(N3CC(C)CC(C)C3)cc(C)c2c1 (stereo unspecified),4%,8%,-13%,?,21µM*
Cc1cccc(-n2c(-c3csc(C)c3)n[nH]c2=S)c1,4µM*,8.9µM*,5%,?,-22%
O=C(NCCCN1CCN(Cc2ccccc2)CC1)C1CCN(c2nnc(-n3cccc3)s2)CC1,?,-29%,7.1µM*,-2%,22%
COc1ccc2c(c1)c(C(=O)N/N=C/c1ccc(Br)cc1)c(C)n2C,-12%,-4%,?,10µM*,13µM*
CCc1cccc(N(C(=O)c2csnn2)C(C(=O)NC2CCCC2)c2cccnc2)c1 (stereo unspecified),0%,0%,0%,-8%,-1%
SMILES,RORg inh,VP16 counter,ELG1 repair inh,SW480 rereplic,MCF10A rereplic
COc1ccc(CCNC(=O)COc2ccc(N(C)S(=O)(=O)c3ccc(C)cc3)cc2)cc1OC,28%,-6%,21µM*,-6%,10%
CC(C)(C)OC(=O)CN1C(=O)NC2(CCCc3ccccc32)C1=O (stereo unspecified),9%,-7%,4%,3%,16%
c1ccc(C2=NC(c3ccccc3)N=C(c3ccccc3)N2)cc1,-6%,-4%,-11%,-1%,14%
NC(=NCCc1ccccc1)NC(=O)c1cc(Cl)ccc1O,nt,nt,nt,21µM*,?
COc1ccc(NC(=O)/C(=C/c2cccs2)NC(=O)c2ccco2)cc1,-1%,-21%,0%,-2%,-32%
Cc1ccc(S(=O)(=O)NNC(=O)c2cc(C)cs2)cc1,7%,7%,-5%,-9%,0%
O=C(Nc1cccc([N+](=O)[O-])c1)c1cnccn1,0%,-10%,2%,-2%,0%
O=C(O)CCc1ccc(-c2ccccc2)n1NC(=O)c1cccs1,-30%,1%,15%,23µM*,-15%
COc1ccc(OCCN2C(=O)c3cccc(N)c3C2=O)cc1,51%,25%,?,?,?
COc1ccc(C=NNc2nc3ccccc3s2)cc1,nt,nt,nt,4%,-12%
COc1ccccc1CC1CC(=O)N(c2cccc(Cl)c2C)C1=O (stereo unspecified),-11%,-11%,0%,-3%,1%
O=S(=O)(NCC(Nc1ccc(Cl)cc1)c1ccccc1)c1ccccc1 (stereo unspecified),114%,?,-9%,?,4.6µM*
C#CCN(C)CC/C=C1\c2ccccc2CSc2ccccc21,?,24%,-9%,16µM*,?
CCOC(=O)c1cccc(C2=CC(=O)C[C@H](c3ccc(OC)c(OC)c3)C2)c1,nt,nt,?,-18%[9.22 µM],9%
N#Cc1sc2nc3c(c(-c4ccco4)c2c1N)CCCC3,2%,-7%,0%,-2%,26%
O=C(C1=C[C@H](c2coc3ccccc3c2=O)C[C@H](OCc2ccc(CO)cc2)O1)N1CCN(Cc2ccc3c(c2)OCO3)CC1,0%,-28%,13µM*,12%,?
CCOC(=O)N1C/C(=C\c2ccccc2)C(=O)/C(=C/c2ccccc2)C1,18µM*,?,?,?,?
CCCC(C)NC(=O)c1cc(C(=O)OC)cc([N+](=O)[O-])c1 (stereo unspecified),-1%,4%,2%,-8%,6%
COc1ccc(CN2CCN(C(=O)c3ccc(S(=O)(=O)N4CCCCCC4)cc3)CC2)cc1,nt,nt,10µM*,15%,?
COc1ccccc1N1CCN(c2ncnc3sc(C(=O)NCC4CCCO4)c(C)c23)CC1 (stereo unspecified),-21%,-6%,9.2µM*,2%,5%
CC(=O)n1cc(N(C(=O)CCl)c2ccc([N+](=O)[O-])cc2)c2ccccc21,?,?,23µM*,16µM*,?
